Records with an inconclusive call do not appear. Values without a mark were called inactive. Calls of active or inactive are those of the source. Calls come from the whole dose curve; as a rule, active = well fitted curve in either direction with a large enough effect (not every such curve was filed as active); inconclusive = small, poorly fitted or top-dose-only effect, or another doubt; inactive = flat fitted curve, though single readings scatter.
% is set by controls: 0 for no effect and ±100 for the full control effect.

One assay can be described thus: NFAT Signaling Pathway (AID 444).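 Note: carbachol stimulus at about its EC50 of 1 µM final.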 Conditions: Jurkat NFAT-bla M1, carbachol, beta-lactamase ratio, 5 h; at 17.2 µM (top of the series) unless noted. In outline:
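Read-out: CCF4 FRET ratio (460 nm/530 nm) after 1 h RT dye loading, used for %activity and AC50 from titration series. Cells: Jurkat NFAT-β-lactamase/M1 line, treated with compound plus 1 uM carbachol for 5 h, 37 °C.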
As to `c1cncc(-c2nnc3sc(-c4ccco4)nn23)c1`, the activity change, negative = inhibition was 4.1%.

Regarding `Cc1cccc(N2C(=O)CC(N3CCN(Cc4ccc(Cl)cc4)CC3)C2=O)c1` (stereo not given), the activity change, negative = inhibition was 6.12%.

Turning to `N#Cc1nc(COc2ccccc2F)oc1NCCCn1ccnc1`, the activity change, negative = inhibition was -21.7%.

Regarding `Cc1cccc(N(CC(O)CN(C)C)S(=O)(=O)c2ccccc2)c1` (stereo not given), the activity change, negative = inhibition was -3.01%.

On to `Cn1c(OCc2cccnc2)nc2c1c(=O)n(Cc1ccc(Cl)cc1)c(=O)n2C`, for which the activity change, negative = inhibition was 22%.

On to `CSc1nc2sc3c(c2c(=O)[nH]1)CCC(C)C3` (stereo not given), for which the activity change, negative = inhibition was -2.6%.

For the compound `COc1ccccc1N1CCN(C2CCN(C(=O)c3cccs3)CC2)CC1`, the activity change, negative = inhibition is -21.8%.

Turning to `C=CCc1cccc(/C=N/n2cnnc2)c1O`, the activity change, negative = inhibition is -2.18%.

On to `O=S(=O)(c1ccc2ccccc2c1)N(CC(O)CN1CCOCC1)c1ccccc1` (stereo not given), for which the activity change, negative = inhibition is 4.35%.

As to `CC(C)c1[nH]c(=O)c(C#N)c2c1CSC(C)(C)C2`, the activity change, negative = inhibition was -5.85%.

For the compound `COc1cc(S(=O)(=O)N2CCN(c3ccc(F)cc3)CC2)ccc1Cl`, the activity change, negative = inhibition was -11.7%.

For `O=C(O)CC1SC(=Nc2cccc(C(F)(F)F)c2)NC1=O` (stereo not given), the activity change, negative = inhibition is 9.67%.

As for `CCC(=O)NC1(C(F)(F)F)C(=O)Nc2c1c(=O)[nH]c(=O)n2Cc1ccco1` (stereo not given), the activity change, negative = inhibition was 18.9%.

As to `O=c1c(F)cn(C2CCCO2)c(=O)n1Cc1ccccc1Cl` (stereo not given), the activity change, negative = inhibition was -19.1%.

For the compound `CS(=O)(=O)c1ccc2nc(NC(NC(=O)c3ccco3)(C(F)(F)F)C(F)(F)F)sc2c1`, the activity change, negative = inhibition was 21.2%.

Consider `CCn1c(SC(C)C(=O)O)nc2sc3c(c2c1=O)CCC3` (stereo not given), for which the activity change, negative = inhibition was 17.5%.

For `Cc1nc2c(c(=O)n1CC1CCCO1)c1nc3ccccc3nc1n2CC(C)C` (stereo not given), the activity change, negative = inhibition was 6.99%.

For `O=c1cc(O)nc2n1CCCS2`, the activity change, negative = inhibition is -0.525%.

Take `COc1cc(C)nc(N(C)S(=O)(=O)c2ccccc2Cl)n1`: the activity change, negative = inhibition was -19.3%.

For the compound `COc1cc(C2C3C(=O)N(c4ccccc4)C(=O)C3ON2c2ccccc2)ccc1O` (stereo not given), the activity change, negative = inhibition was 7.65%.

As for `COc1ccc(C2C(C#N)=C(N)SC(N)=C2C#N)cc1OC`, the activity change, negative = inhibition was 29.6%.

As to `Clc1ccc2[nH]c3c(NCCCN4CCOCC4)ncnc3c2c1`, the activity change, negative = inhibition is -2.05%.

As to `CCOc1cccc(-c2nn3c(-c4ccco4)nnc3s2)c1`, the activity change, negative = inhibition is -4.59%.

Take `CCCCOC(=O)c1[nH]c(C)c(C(=O)OC)c1C`: the activity change, negative = inhibition was 8.05%.

Take `CC1(C)Cc2c(c(N3CCOCC3)nc3snc(N)c23)CO1`: the activity change, negative = inhibition is -24.1%.

On to `CCOc1ccccc1N1CCN(c2nc3ccccc3nc2C(C#N)C(=O)OC)CC1` (stereo not given), for which the activity change, negative = inhibition was -106% (active).

As to `CC(=O)Nc1ccc(NCC(O)COc2ccccc2)cc1` (stereo not given), the activity change, negative = inhibition was -5.41%.

Consider `O=C1NC(c2cccs2)Nc2ccccc21` (stereo not given), for which the activity change, negative = inhibition was -4.93%.

For the compound `CCOC(=O)CNC(=O)CNC(=O)c1ccc(OC)cc1`, the activity change, negative = inhibition was -1.87%.

For the compound `O=C(NCc1ccccc1)C1C(=O)N(Cc2ccccc2)C(=O)C1C1(O)CCCC1` (stereo not given), the activity change, negative = inhibition was 23.6%.

Consider `CC(C)Cc1[nH]c(=O)c(C#N)c2c1CCCC2`, for which the activity change, negative = inhibition was 2.23%.

As to `Nc1nnc(CC2=CCCCC2)s1`, the activity change, negative = inhibition is -3.51%.

For `CCN=C1SC(C(=O)Nc2ccc(Cl)c(Cl)c2)CC(=O)N1CC` (stereo not given), the activity change, negative = inhibition was 10.1%.

For the compound `CCC1CC2(C)NC(=O)c3c(sc4c3CC(C)(C)OC4)N2C1=O` (stereo not given), the activity change, negative = inhibition is -20.5%.

Take `COC(=O)CCc1c(C)[nH]c(=S)[nH]c1=O`: the activity change, negative = inhibition is 14.4%.

Take `CC(C)(C)C1=Nn2c(nnc2C2CCCCC2)SC1`: the activity change, negative = inhibition was -6.37%.

As to `c1coc(-c2nc3nc4ccccc4nc3n2-c2ccc3c(c2)OCCO3)c1`, the activity change, negative = inhibition was 21.1%.

`C/C(=N\O)c1c(C)c2ccccc2n1C`: the activity change, negative = inhibition is -14.1%.

Take `Cc1cc(N2C(=O)C(=O)/C(=C(/O)c3ccc(F)cc3)C2c2cccc(Br)c2)no1` (stereo not given): the activity change, negative = inhibition was 2.37%.

For the compound `CCCCOC(=O)CCc1nc2ccccc2[nH]1`, the activity change, negative = inhibition was -0.459%.

The nature of a further assay: Stat Signaling Pathway (AID 446).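 Note: ME-180 cervical cancer cells given 40 pM IL-6 alongside compound; SIE-controlled beta-lactamase reporter measured as 460/530 nm FRET emission ratio.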 Conditions: ME-180 (cervical carcinoma) SIE beta-lactamase reporter, IL-6 stimulated, 5 h; at 17.2 µM (top of the series) unless noted. In outline:
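ME-180 SIE-bla cells; overnight plating; cpd + IL-6 40 pM, 5 h, 37 C; LiveBLAzer 2.5 h RT; 460/530 nm emission ratio. Normalized to 300 pM IL-6 and 125 nM JAK inhibitor controls.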
For the compound `c1cncc(-c2nnc3sc(-c4ccco4)nn23)c1`, the activity, negative = inhibition is -6.03%.

As for `Cc1cccc(N2C(=O)CC(N3CCN(Cc4ccc(Cl)cc4)CC3)C2=O)c1` (stereo not given), the activity, negative = inhibition was 1.94%.

In the case of `N#Cc1nc(COc2ccccc2F)oc1NCCCn1ccnc1`, the activity, negative = inhibition was 5.2%.

For the compound `Cc1cccc(N(CC(O)CN(C)C)S(=O)(=O)c2ccccc2)c1` (stereo not given), the activity, negative = inhibition was 3.62%.

In the case of `Cn1c(OCc2cccnc2)nc2c1c(=O)n(Cc1ccc(Cl)cc1)c(=O)n2C`, the activity, negative = inhibition was -15.9%.

Take `CSc1nc2sc3c(c2c(=O)[nH]1)CCC(C)C3` (stereo not given): the activity, negative = inhibition is 8.48%.

For the compound `COc1ccccc1N1CCN(C2CCN(C(=O)c3cccs3)CC2)CC1`, the activity, negative = inhibition was 19.6%.

On to `C=CCc1cccc(/C=N/n2cnnc2)c1O`, for which the activity, negative = inhibition is 7.8%.

In the case of `O=S(=O)(c1ccc2ccccc2c1)N(CC(O)CN1CCOCC1)c1ccccc1` (stereo not given), the activity, negative = inhibition is -7.59%.

On to `CC(C)c1[nH]c(=O)c(C#N)c2c1CSC(C)(C)C2`, for which the activity, negative = inhibition was 4.25%.

Consider `COc1cc(S(=O)(=O)N2CCN(c3ccc(F)cc3)CC2)ccc1Cl`, for which the activity, negative = inhibition is -12.1%.

Take `O=C(O)CC1SC(=Nc2cccc(C(F)(F)F)c2)NC1=O` (stereo not given): the activity, negative = inhibition is -0.717%.

For the compound `CCC(=O)NC1(C(F)(F)F)C(=O)Nc2c1c(=O)[nH]c(=O)n2Cc1ccco1` (stereo not given), the activity, negative = inhibition was -0.859%.

`O=c1c(F)cn(C2CCCO2)c(=O)n1Cc1ccccc1Cl` (stereo not given): the activity, negative = inhibition was 11.6%.

With `CS(=O)(=O)c1ccc2nc(NC(NC(=O)c3ccco3)(C(F)(F)F)C(F)(F)F)sc2c1`, the activity, negative = inhibition is -18.9%.

Turning to `CCn1c(SC(C)C(=O)O)nc2sc3c(c2c1=O)CCC3` (stereo not given), the activity, negative = inhibition was -5.33%.

For the compound `Cc1nc2c(c(=O)n1CC1CCCO1)c1nc3ccccc3nc1n2CC(C)C` (stereo not given), the activity, negative = inhibition was 8.26%.

For the compound `O=c1cc(O)nc2n1CCCS2`, the activity, negative = inhibition is -1.13%.

With `COc1cc(C)nc(N(C)S(=O)(=O)c2ccccc2Cl)n1`, the activity, negative = inhibition was 1.54%.

For the compound `COc1cc(C2C3C(=O)N(c4ccccc4)C(=O)C3ON2c2ccccc2)ccc1O` (stereo not given), the activity, negative = inhibition was -2.83%.

For `COc1ccc(C2C(C#N)=C(N)SC(N)=C2C#N)cc1OC`, the activity, negative = inhibition was 3.8%.

`Clc1ccc2[nH]c3c(NCCCN4CCOCC4)ncnc3c2c1`: the activity, negative = inhibition was -2.1%.

As to `CCOc1cccc(-c2nn3c(-c4ccco4)nnc3s2)c1`, the activity, negative = inhibition is -0.495%.

`CCCCOC(=O)c1[nH]c(C)c(C(=O)OC)c1C`: the activity, negative = inhibition is -9.04%.

`CC1(C)Cc2c(c(N3CCOCC3)nc3snc(N)c23)CO1`: the activity, negative = inhibition was -10.9%.

`CCOc1ccccc1N1CCN(c2nc3ccccc3nc2C(C#N)C(=O)OC)CC1` (stereo not given): the activity, negative = inhibition was -16.5%.

Consider `CC(=O)Nc1ccc(NCC(O)COc2ccccc2)cc1` (stereo not given), for which the activity, negative = inhibition was 3.96%.

Take `O=C1NC(c2cccs2)Nc2ccccc21` (stereo not given): the activity, negative = inhibition is -4.53%.

With `CCOC(=O)CNC(=O)CNC(=O)c1ccc(OC)cc1`, the activity, negative = inhibition is 14.1%.

Take `O=C(NCc1ccccc1)C1C(=O)N(Cc2ccccc2)C(=O)C1C1(O)CCCC1` (stereo not given): the activity, negative = inhibition was -6.02%.

As for `CC(C)Cc1[nH]c(=O)c(C#N)c2c1CCCC2`, the activity, negative = inhibition was 8.54%.

Consider `Nc1nnc(CC2=CCCCC2)s1`, for which the activity, negative = inhibition was 3.57%.

As for `CCN=C1SC(C(=O)Nc2ccc(Cl)c(Cl)c2)CC(=O)N1CC` (stereo not given), the activity, negative = inhibition was 4.81%.

With `CCC1CC2(C)NC(=O)c3c(sc4c3CC(C)(C)OC4)N2C1=O` (stereo not given), the activity, negative = inhibition was -10.3%.

With `COC(=O)CCc1c(C)[nH]c(=S)[nH]c1=O`, the activity, negative = inhibition is 1.45%.

Regarding `CC(C)(C)C1=Nn2c(nnc2C2CCCCC2)SC1`, the activity, negative = inhibition was 22.7%.

`c1coc(-c2nc3nc4ccccc4nc3n2-c2ccc3c(c2)OCCO3)c1`: the activity, negative = inhibition is -8.28%.

`C/C(=N\O)c1c(C)c2ccccc2n1C`: the activity, negative = inhibition is 4.84%.

As for `Cc1cc(N2C(=O)C(=O)/C(=C(/O)c3ccc(F)cc3)C2c2cccc(Br)c2)no1` (stereo not given), the activity, negative = inhibition was -29.1%.

`CCCCOC(=O)CCc1nc2ccccc2[nH]1`: the activity, negative = inhibition was 6.02%.

(Values after PubChem BioAssay (NCATS).)
